According to PubChem BioAssay (NCI):
About 83,000 compounds went through this panel and 20% of them were active in at least one assay; those are over-represented in the sample as a whole.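 48-hour exposure, single concentration, 96-well plates; percent growth endpoint where 0 means no net growth. Active: below 10.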 Activity calls are given as the source filed them.

system: MDA-MB-468 breast; experiment: NCI-60 one-dose screen, 48 h (100 = growth as untreated, 0 = no growth, -100 = all killed); conditions: 10 µM unless noted

Row | Compound | growth
1 | CCCCCCCCCCCCCC[n+]1cccc(C(N)=O)c1 | -59.9% (active)
2 | CCN(CC)CCOc1ccccc1C | 118% (inactive)
3 | COc1cc(C)ccc1C(=O)c1ccc(C)cc1OC | -20.3% (active)
4 | N#CCCN=Nc1c(O)[nH]c2ccc([N+](=O)[O-])cc12 | 99.7% (inactive)
5 | CSc1nc2c(c(=O)[nH]1)C(c1ccc(Cl)cc1)C1=C(N2)/C(=C/c2ccc(Cl)cc2)CNC1 (stereo not given) | 48.4% (inactive)
6 | CCC1=CCC[C@@]2(C)CCC[C@@]3(C)CCCC(C)(C)[C@]1([O-])[O+]32 | 94.5% (inactive)
7 | COc1cc(/C=C/c2nc(Nc3ccc(S(=O)(=O)Nc4cc(C)on4)cc3)c3ccccc3n2)ccc1O | -7.09% (active)
8 | Cc1[nH]c(C2CC(c3ccc(C(F)(F)F)c(F)c3)=NN2C)c(C)c1C(=O)NCC(F)(F)F (stereo not given) | 81.6% (inactive)
9 | CCCCNc1ccc2c3c1cccc3c(=O)n1c3ccccc3nc21 | -12.2% (active)
10 | NC(N)=N/N=C/CO | 107% (inactive)
11 | O=C1/C(=C/c2ccc(Cl)cc2Cl)CN(S(=O)(=O)c2ccccc2)C/C1=C\c1ccc(Cl)cc1Cl | -24.5% (active)
12 | CC(O)CCNC(c1ccccc1)C(O)c1ccccc1 (stereo not given) | 116% (inactive)
13 | COc1ccc(/C=C2\COc3ccc(O)cc3C2=O)cc1 | 85.7% (inactive)
14 | CC(C)(C)c1ccc(O)c(-c2ccccc2)c1 | 140% (inactive)
15 | O=S(=O)(NCCNc1cc(-c2cn(-c3ccccc3)nc2-c2ccccc2)ccn1)c1ccc(F)cc1 | 58% (inactive)
16 | CSc1cccc([N+](=O)[O-])c1 | 94.1% (inactive)
17 | CON1CCC[C@]2(C)[C@H]3CC[C@@H]4[C@H]5[C@@H](O)C(C)(C)CC[C@]5(CO)CC[C@@]4(C)[C@]3(C)CC[C@H]2C1(C)C | 114% (inactive)
18 | N=c1c2c(-c3ccccc3)c(-c3ccccc3)n(Cc3ccccc3)c2ncn1CCCO | -0.433% (active)
19 | O=C1NC(=O)C(Cc2ccc(OCc3ccc(-c4cc(F)c(F)c(F)c4)cc3)cc2)S1 (stereo not given) | 53.4% (inactive)
20 | CN(C)c1ccc(-c2c(C#N)c(N)n3nc(N)c(C#N)c3c2C#N)cc1 | 81.3% (inactive)

Row | Compound | growth
21 | CCCCCCCC(=O)SCC/C=C/[C@@H]1CC(=O)NCc2nc(cs2)C2=N[C@@](C)(CS2)C(=O)N[C@@H](C(C)C)C(=O)N1 | 40.7% (inactive)
22 | CC(=O)N1N=C(c2ccc(Cl)cc2)CC1c1c(C)nn(-c2ccccc2)c1N(C)Cc1ccccc1 (stereo not given) | 58.9% (inactive)
23 | N#Cc1nc(-c2ccccc2)oc1S(=O)(=O)NCC(c1ccc(Cl)cc1)N1CCCCC1 (stereo not given) | 41.4% (inactive)
24 | COc1cc(CN2CCC(N3CCCC3=O)c3ccccc32)cc(OC)c1OC (stereo not given) | 36.3% (inactive)
25 | C[C@H]1[C@H](C)CC[C@]2(C(=O)NCC#CCN3CCN(C)CC3)CC[C@]3(C)C(=CC[C@@H]4[C@@]5(C)Cc6c([nH]c7ccccc67)C(C)(C)[C@@H]5CC[C@]43C)[C@H]12 | 90.1% (inactive)
26 | CC1(C)c2[nH]c3ccccc3c2C[C@]2(C)[C@H]3C(=O)C=C4[C@@H]5C[C@@](C)(C(N)=O)CC[C@]5(C)CC[C@@]4(C)[C@]3(C)CC[C@@H]12 | 56.4% (inactive)
27 | CCOC(=O)c1cn2c3c(cc(C)cc3c1=O)C(=O)/C(=C/c1ccccc1)C2 | 84.6% (inactive)
28 | O=C1CC2C=CCN2C=C1NC(=O)c1ccccc1 (stereo not given) | 98.9% (inactive)
29 | O=[N+]([O-])c1ccc(Oc2cccnc2)c([N+](=O)[O-])c1 | 21.6% (inactive)
30 | NNCCc1ccc(NC(=O)CCCc2ccc(/C=C/C(=O)NO)cc2)cc1 | 18% (inactive)
31 | CC(C)Sc1ncnc2nc[nH]c12 | 109% (inactive)
32 | COc1ccc(-c2cn(Cc3ccc4c(Br)cc(Br)c(O)c4n3)nn2)cc1 | 72.2% (inactive)
33 | COc1cc2c(-c3cc4c(cc3CNCCc3ccc5c(c3)OCO5)OCO4)cccc2c(OC)c1O | -8.75% (active)
34 | Cc1cccc(C[C@H](NC(=O)Nc2ccc(Cl)cc2F)C(=O)N[C@@H]2C(=O)N3C[C@H](OC(=O)CCN(C)C)C[C@H]3C(=O)N3CCCC[C@H]3C(=O)N[C@@H](C)C(=O)N3C[C@H](C)C[C@H]3C(=O)O[C@H]2C)c1 | 9.39% (active)
35 | COC(=O)[C@]12CC[C@@H](C)[C@H](C)[C@@H]1C1=CC[C@@H]3[C@@]4(C)C(C=O)=C[C@@](C)(COC(=O)c5ccco5)[C@@H]4[C@H](O)C[C@@]3(C)[C@]1(C)CC2 | -12.1% (active)
36 | Cc1nc2sc(C(=O)Nc3cccc4ccccc34)c(N)c2cc1C(C)O (stereo not given) | 25.3% (inactive)
37 | CCN(CC)CCOc1ccc(-c2c(-c3ccccc3)c(=O)oc3ccccc23)cc1 | 72.9% (inactive)
38 | CC(=O)C1=C(C)NC(NN)=NC1c1cccc(Cl)c1 (stereo not given) | 105% (inactive)
39 | Cc1cccc(-c2nc(C(C)C)sc2-c2ccnc(NCCCNS(=O)(=O)c3ccc(Cl)cc3)c2)c1 | 55.2% (inactive)
40 | COc1ccc(OCC(=O)OC(C)C)cc1 | 84.3% (inactive)
